Several values for one entry are separate records, joined by “and”; a condition that tells them apart may be missing. Equal entries are not always repeated. Activity calls are given as the source filed them. How the source made its calls: active means hit-call score of the fitted dose curve at least 0.9, where 1 is the maximum; inactive means score below 0.9.
Legend:
[1] = read-out: Macrophage colony-stimulating factor (MCSF), CSF1 (gene 1435); assay: BSK_hDFCGF_MCSF: BioMAP Diversity Plus: hDFCGF Assay for Macrophage colony-stimulating factor (MCSF) Biomarker Activity (AID 2283060); settings: primary human foreskin fibroblasts; actives raise or lower the signal
How it was run: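 Human foreskin primary fibroblasts were treated with test chemical for 24 h, and M-CSF was then measured by ELISA. Data were fitted bidirectionally against DMSO as the negative control and activity baseline.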

[2] = BSK_hDFCGF_SRB: Viability Assessment in the BioMAP Diversity Plus: hDFCGF Assay (AID 2283061); settings: primary human foreskin fibroblasts;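 further: cells exposed to compound for 24 h before the read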
How it was run: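 Human foreskin primary fibroblasts were treated with compound and assessed 24 h after dosing. Total protein was measured by sulforhodamine B staining (0.1% SRB after 10% TCA fixation, 560 nm read) as a cytotoxicity marker, with bidirectional fitting against DMSO baseline.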

[3] = read-out: TIMP metallopeptidase inhibitor 1 (TIMP1), TIMP1 (gene 7076); assay: BSK_hDFCGF_TIMP1: BioMAP Diversity Plus: hDFCGF Assay for TIMP metallopeptidase inhibitor 1 (TIMP1) Biomarker Activity (AID 2283062); settings: primary human foreskin fibroblasts; actives raise or lower the signal
How it was run: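 Primary human foreskin fibroblasts in the hDFCGF system were dosed with compound for 24 h, then TIMP-1 was measured by ELISA. Activity was fitted bidirectionally relative to DMSO control; parallel SRB staining assessed cytotoxicity.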

[4] = read-out: Monokine induced gamma interferon (MIG), CXCL9 (gene 4283); assay: BSK_hDFCGF_MIG: BioMAP Diversity Plus: hDFCGF Assay for Monokine induced gamma interferon (MIG) Biomarker Activity (AID 2283063); settings: primary human foreskin fibroblasts; actives raise or lower the signal
How it was run: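 ELISA read-out of MIG from primary human dermal fibroblasts 24 h post-dosing. Gain or loss of signal fitted bidirectionally, DMSO as baseline.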

[5] = read-out: Matrix Metallopeptidase 1 (MMP1), MMP1 (gene 4312); assay: BSK_hDFCGF_MMP1: BioMAP Diversity Plus: hDFCGF Assay for Matrix Metallopeptidase 1 (MMP1) Biomarker Activity (AID 2283064); settings: primary human foreskin fibroblasts; actives raise or lower the signal
How it was run: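 Primary human foreskin fibroblasts exposed to chemicals for 24 h; MMP1 measured by ELISA. Cytotoxicity tracked by SRB staining in parallel cultures; bidirectional fit relative to DMSO.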

[6] = read-out: Vascular cell adhesion molecule 1 (VCAM1), VCAM1 (gene 7412); assay: BSK_hDFCGF_VCAM1: BioMAP Diversity Plus: hDFCGF Assay for Vascular cell adhesion molecule 1 (VCAM1) Biomarker Activity (AID 2283065); settings: primary human foreskin fibroblasts; actives raise or lower the signal;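 on AC50: VCAM-1 protein level quantified by ELISA after 24 h chemical exposure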
How it was run: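 Primary human foreskin fibroblasts (hDFCGF system) were dosed with chemical and VCAM-1 was measured by ELISA 24 h later. Bidirectional curve fitting used DMSO as negative control and activity baseline.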

[7] = read-out: Plasminogen activator inhibitor-1 (PAI1), SERPINE1 (gene 5054); assay: BSK_hDFCGF_PAI1: BioMAP Diversity Plus: hDFCGF Assay for Plasminogen activator inhibitor-1 (PAI1) Biomarker Activity (AID 2283066); settings: primary human foreskin fibroblasts; actives raise or lower the signal
How it was run: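 Primary dermal fibroblasts (human foreskin), hDFCGF system; compound 24 h; PAI-1 by ELISA; bidirectional fit vs DMSO control.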

[8] = read-out: Intercellular Adhesion Molecule 1 (ICAM1), ICAM1 (gene 3383); assay: BSK_KF3CT_ICAM1: BioMAP Diversity Plus: KF3CT Assay for Intercellular Adhesion Molecule 1 (ICAM1) Biomarker Activity (AID 2283067); settings: primary human keratinocytes with fibroblasts; actives raise or lower the signal
How it was run: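 Human keratinocyte plus foreskin fibroblast primary co-culture was exposed to chemical for 24 h. ICAM-1 was then quantified by ELISA, and the data were fit bidirectionally against DMSO as the negative control and baseline.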

[9] = read-out: Interferon-gamma inducible Protein 10 (IP10), CXCL10 (gene 3627); assay: BSK_KF3CT_IP10: BioMAP Diversity Plus: KF3CT Assay for Interferon-gamma inducible Protein 10 (IP10) Biomarker Activity (AID 2283068); settings: primary human keratinocytes with fibroblasts; actives raise or lower the signal
How it was run: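 Human keratinocyte plus foreskin fibroblast primary co-culture exposed to test chemical for 24 h; IP-10 measured by ELISA. Concentration-response fitted bidirectionally against DMSO control as baseline.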

[10] = BSK_KF3CT_SRB: Viability Assessment in the BioMAP Diversity Plus: KF3CT Assay (AID 2283069); settings: primary human keratinocytes with fibroblasts;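 further: fitted for both signal gain and loss against DMSO baseline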
How it was run: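 Human keratinocyte and foreskin fibroblast co-culture exposed to chemical for 24 h. Total protein measured in parallel cultures by 0.1% sulforhodamine B staining after 10% TCA fixation, read at 560 nm; bidirectional fit relative to DMSO.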

| Compound | outcome [1] | outcome [2] | outcome [3] | outcome [4] | outcome [5] | outcome [6] | outcome [7] | outcome [8] | outcome [9] | outcome [10] | AC50 [5] | AC50 [7] | AC50 [6] | AC50 [1] | AC50 [2] | AC50 [3] | AC50 [4] | AC50 [8] | AC50 [9] | AC50 [10] |
| --- | --- | --- | --- | --- | --- | --- | --- | --- | --- | --- | --- | --- | --- | --- | --- | --- | --- | --- | --- | --- |
| Cc1ccc(S(=O)(=O)OCC(F)(F)C(F)(F)C(F)(F)C(F)(F)C(F)(F)C(F)F)cc1 | inactive | inactive | inactive | inactive | inactive | inactive | inactive | inactive | inactive | inactive |  |  |  |  |  |  |  |  |  |  |
| C=CC/C=C/C/C=C/C/C=C/C | inactive | inactive | inactive | inactive |  | inactive |  | inactive | inactive | inactive | 16 nM (active) | 0.141 µM (active) |  |  |  |  |  |  |  |  |
| Oc1ccc(Nc2ccccc2)cc1 | inactive | inactive | inactive | inactive | inactive |  |  | inactive | inactive | inactive |  | 17.1 µM (active) | 3.97 µM (active) |  |  |  |  |  |  |  |
| FC(F)(F)C(F)(F)C(F)(F)CI | inactive | inactive | inactive | inactive | inactive | inactive | inactive | inactive | inactive | inactive |  |  |  |  |  |  |  |  |  |  |
| FC(F)(F)C(F)(F)C(F)(F)N(C(F)(F)C(F)(F)C(F)(F)F)C(F)(F)C(F)(F)C(F)(F)F | inactive | inactive | inactive | inactive | inactive | inactive | inactive | inactive | inactive | inactive |  |  |  |  |  |  |  |  |  |  |
| O=C(O)C(F)(OC(F)(F)C(F)(OC(F)(F)C(F)(OC(F)(F)C(F)(F)C(F)(F)F)C(F)(F)F)C(F)(F)F)C(F)(F)F (stereo not given) | inactive | inactive | inactive | inactive | inactive | inactive | inactive | inactive | inactive | inactive |  |  |  |  |  |  |  |  |  |  |
| O=C(CC(=O)C(F)(F)C(F)(F)F)C(F)(F)F | inactive | inactive | inactive | inactive | inactive | inactive | inactive | inactive | inactive | inactive |  |  |  |  |  |  |  |  |  |  |
| C=CC(=O)OCC(F)(F)C(F)(F)C(F)(F)C(F)(F)COC(=O)C=C |  |  |  |  |  |  |  |  |  |  | 17.1 µM (active) and 17.3 µM (active) | 8.89 µM (active) and 8.86 µM (active) | 3.41 µM (active) and 3.27 µM (active) | 5.29 µM (active) and 5.49 µM (active) | 8.52 µM (active) and 8.25 µM (active) | 8.88 µM (active) and 9.2 µM (active) | 3.49 µM (active) and 3.32 µM (active) | 23 µM (active) and 24.1 µM (active) | 19.3 µM (active) and 20.9 µM (active) | 41.7 µM (active) and 43.2 µM (active) |
| O[Si](c1ccccc1)(c1ccccc1)c1ccccc1 |  |  | inactive | inactive | inactive | inactive |  | inactive | inactive | inactive |  | 5.43 µM (active) |  | 5.61 µM (active) | 5.35 µM (active) |  |  |  |  |  |
| OCC(F)(F)C(F)(F)C(F)(F)C(F)(F)C(F)(F)C(F)F | inactive | inactive | inactive | inactive | inactive | inactive | inactive | inactive | inactive | inactive |  |  |  |  |  |  |  |  |  |  |
| O=S(=O)(OCCOC(F)(F)F)C(F)(F)F | inactive | inactive | inactive | inactive | inactive | inactive | inactive | inactive | inactive | inactive |  |  |  |  |  |  |  |  |  |  |
| CCO[Si](CCC(F)(F)C(F)(F)C(F)(F)C(F)(F)C(F)(F)C(F)(F)F)(OCC)OCC | inactive | inactive | inactive | inactive | inactive | inactive | inactive | inactive | inactive | inactive |  |  |  |  |  |  |  |  |  |  |
| CC(=O)Nc1ccc(N=Nc2cc(C)ccc2O)cc1 |  | inactive | inactive |  |  |  | inactive |  |  | inactive | 31000 nM (active) |  | 30.2 µM (active) | 30.8 µM (active) |  |  | 33.8 µM (active) | 20 µM (active) | 34 µM (active) |  |
| CCCCCCCOC(=O)c1ccccc1C(=O)OCCCCCCC | inactive | inactive | inactive | inactive | inactive | inactive | inactive | inactive | inactive | inactive |  |  |  |  |  |  |  |  |  |  |
| CCCCCCCCC(F)(F)C(F)(F)C(F)(F)C(F)(F)C(F)(F)C(F)(F)F | inactive | inactive | inactive | inactive | inactive | inactive | inactive | inactive | inactive | inactive |  |  |  |  |  |  |  |  |  |  |
| FC(F)(F)C(F)(F)C(F)(F)C(F)(F)C(F)(F)C(F)(F)CC1CO1 (stereo not given) | inactive | inactive | inactive | inactive | inactive | inactive | inactive | inactive | inactive | inactive |  |  |  |  |  |  |  |  |  |  |
| C=CC(F)(F)C(F)(F)C(F)(F)C(F)(F)C(F)(F)C(F)(F)C(F)(F)C(F)(F)F | inactive | inactive | inactive | inactive | inactive | inactive | inactive | inactive | inactive | inactive |  |  |  |  |  |  |  |  |  |  |

Reference: PubChem BioAssay (EPA / NIEHS)
